From PubChem
An excerpt weighted towards active compounds, which were near 3.5% of everything screened.
TEAD-YAP block = TEAD-YAP interaction inhibition, primary screen, TEAD-YAP interaction inhibitor project, luminescence, HEK-TIYL cells | AID 1259422, 2018 | 640,000 compounds, 1.4% hits | inhibition, % at 9.12 µM | TEAD-Gal4/YAP UAS-luciferase luminescence; in the data active = inhibition above about 32%
GPR151 activ = activators of human GPR151, primary screen, cell-based, PathHunter beta-arrestin, luminescence. AID 1508602, 2020. activation, % at 11.2 µM. G-protein coupled receptor 151 (Homo sapiens), Q8TDV0. PathHunter beta-arrestin GPR151 cells. 650,000 compounds, 1% hits; in the data active = activation above about 4.9%
FBW7 activator = FBW7 E3 ligase activators, primary screen, biochemical, AlphaScreen, human; F-box/WD repeat-containing protein 7 (Homo sapiens), Q969H0; AlphaScreen FBW7–phospho-cyclin E peptide binding, activator screen; normalized activity (activation), % at 26.1 µM; 650,000 compounds, 0.13% hits; in the data active = normalized activity above about 1.9%;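 also: purified mutant Fbw7 with reduced substrate affinity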
MITF primary = MITF inhibitors, primary screen, biochemical, AlphaScreen, human; Microphthalmia-associated transcription factor (Homo sapiens), O75030; AlphaScreen MITF homodimerization, bead proximity signal; inhibition, % at 2.6 µM; 650,000 compounds, 0.91% hits; in the data active = inhibition above about 50%
Target sequence (O75030 whole entry, looked up): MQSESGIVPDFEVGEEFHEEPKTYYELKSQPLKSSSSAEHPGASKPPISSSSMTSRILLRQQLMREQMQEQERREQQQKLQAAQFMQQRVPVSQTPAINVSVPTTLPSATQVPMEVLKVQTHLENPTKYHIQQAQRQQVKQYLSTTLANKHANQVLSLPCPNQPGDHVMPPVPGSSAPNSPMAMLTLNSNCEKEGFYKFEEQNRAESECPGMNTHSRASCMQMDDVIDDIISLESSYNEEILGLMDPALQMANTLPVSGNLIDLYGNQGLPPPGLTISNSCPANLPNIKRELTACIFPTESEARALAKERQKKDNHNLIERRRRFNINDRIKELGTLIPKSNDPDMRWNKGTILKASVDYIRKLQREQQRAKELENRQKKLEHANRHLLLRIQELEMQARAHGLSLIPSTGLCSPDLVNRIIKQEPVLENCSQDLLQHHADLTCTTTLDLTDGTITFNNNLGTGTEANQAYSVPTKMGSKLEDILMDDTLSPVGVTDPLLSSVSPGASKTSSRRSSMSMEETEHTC
Large screens that a line does not name were inactive; ! = repeats disagree.

CCCNc1ccc2ncc(-c3ccc(N4CCOCC4)cc3)n2n1	none
CC(C)[C@H](NC(=O)c1ccccc1F)C(=O)Nc1ccc2c(c1)OCO2	none
CC1CCCCC1NC(=O)CN(C)S(=O)(=O)c1ccc2nc(-c3ccccc3)[nH]c2c1 (configuration not stated)	MITF primary 54
c1ccc(-c2ncn(-c3ccc(Nc4nccc(-c5cncc(N6CCOCC6)c5)n4)cc3)n2)nc1	TEAD-YAP block 73
COc1ccccc1C(=O)Nc1nc2ccc(NC(C)=O)cc2s1	none
CCOc1ccc(/C=C2\SC(=S)N(CCCC(=O)O)C2=O)cc1	TEAD-YAP block 79
c1ccc(Oc2cccc(CSc3nc4ccccc4[nH]3)c2)cc1	TEAD-YAP block 34
Cc1ccc(-n2nc3c(c2NC(=O)C2CCCC2)CSC3)c(C)c1	FBW7 activator 1.9
COc1ccc(NC(=O)c2cnn(-c3ccc(C)cc3)c2C2CCNCC2)cc1	none
CCOc1ccc(C2C(C(=O)OC)=C(C)NC3=C2C(=O)CC(c2ccc(OC)c(OC)c2)C3)cc1 (configuration not stated)	none
COc1cc(C(=O)Nc2ccc(F)cc2F)ccc1OCc1cccc(F)c1	none
COc1ccccc1N1CCN(C(=O)COc2ccc(Br)cc2C)CC1	TEAD-YAP block 49
C#CCOc1ccc(/C=C2/C(=O)ON=C2C)cc1	MITF primary 58
CCCC(=O)Nc1ccc(NC(=S)NC(=O)c2ccc(OC)cc2)cc1	none
O=C(NCCc1ccccc1)c1ccc2cncc(-c3ccccc3)c2n1	TEAD-YAP block 47.3
COc1cc(CC(=O)N2CCc3nc(N4CCCC4)[nH]c(=O)c3C2)cc(OC)c1OC	none
CCC(C)NC(=O)C1=CC(c2ccc(F)cc2)=NS(=O)(=O)N1C (configuration not stated)	none
Cc1nc2sc(-c3ccccc3)cc2c(=O)[nH]1	TEAD-YAP block 66
COCCCN1C(=O)c2[nH]nc(-c3ccccc3O)c2C1c1ccc(C)cc1 (configuration not stated)	TEAD-YAP block 43
NC(=O)c1sc2nc3c(c(-c4cccs4)c2c1N)CCCCC3	TEAD-YAP block 36
COc1cc(NC(=O)c2cnc(N3CCc4ccccc4C3)s2)cc(OC)c1OC	TEAD-YAP block 42.0
CCN(CCCNC(=O)CCn1nc(-c2ccc(C)cc2)ccc1=O)c1ccccc1	none
CCCCCc1c2c(C)c(C(=O)OCC)nc-2cc2n1CC(C)=C2C	TEAD-YAP block 41
CC(C)N1CCC(N2CCN(Cc3ccc(C(F)(F)F)cc3)CC2CCO)CC1 (configuration not stated)	none
COc1ccccc1C(=O)NNC(=O)c1cccc(O)c1	TEAD-YAP block 79
COC(=O)c1ccc(/C=c2\sc3nc(-c4ccco4)nn3c2=O)cc1	none
Fc1ccc(CCn2c(C3COc4ccccc4O3)nc3ncc(-c4ccncc4)cc32)cc1 (configuration not stated)	TEAD-YAP block 51
Cc1ccc(S(=O)(=O)N(C)c2ccc(C(=O)N3C(C)CCCC3C)cc2)cc1 (configuration not stated)	TEAD-YAP block 48.4
COc1ccc(-c2nc(NCCc3ccc(O)cc3)c3ncn(-c4ccsc4)c3n2)cc1	TEAD-YAP block 56
CC(C)=CCN1CCN(c2ccc(C(C)C)cc2)C1=O	none
O=C(Cn1ncc2ccccc21)N1CCC(Cc2ccccc2)CC1	none
CC(=O)Nc1ccc(NC(=O)c2ccnc(Nc3ccc(N4CCOCC4)cc3)c2)cc1	none
O=C(NC(=S)Nc1nc2ccccc2s1)c1ccccc1Cl	TEAD-YAP block 70
CC1=C(C#N)C(=O)N(CCCO)C(=O)/C1=C\c1ccc(-c2ccc(Br)cc2)o1	none
Cc1ccc(NC2=CC(=O)CC(c3ccccc3)C2)cc1 (configuration not stated)	TEAD-YAP block 42.6
COc1ccc(C(=O)Nc2cccc(OC(=O)c3cc(S(=O)(=O)N4CCOCC4)ccc3Cl)c2)cc1	TEAD-YAP block 55
CN1C2CCC1/C(=C\c1ccco1)C(=O)/C2=C\c1ccco1	MITF primary 54.3
CCOc1ccc(N(CC)S(=O)(=O)c2cccc3cccnc23)cc1	TEAD-YAP block 53.0
O=C1NC(=O)/C(=C\c2cccc(F)c2)N1	none
Cc1ncc([N+](=O)[O-])n1Cc1ccc(F)cc1	none
COc1ccc(C(=O)N2N=C(CCC(C)C)CC2(O)C(F)(F)F)cc1 (configuration not stated)	none
COc1ccc(-c2nc3ncnc(NCCN(C(C)C)C(C)C)c3[nH]2)cn1	none
S=C(NCc1ccc(Cl)cc1)Nc1ccncc1	TEAD-YAP block 43.8
Cc1nc2c(C)cccn2c1C(=O)NCCc1ccccn1	none
COc1ccc(C2Nc3ccc(C(=O)c4ccccc4)cc3NC3=C2C(=O)CC(C)(C)C3)cc1 (configuration not stated)	none
COc1ccc(/C=N/NC(=O)C2CC(=O)N(c3ccc(Br)cc3)C2)cc1 (configuration not stated)	none
O=C(c1ccc(S(=O)(=O)c2ccc(F)cc2)c([N+](=O)[O-])c1)N1CCC2(CC1)OCCO2	none
Cc1cc(C)c(NC(=O)c2cc(S(=O)(=O)N3CCc4ccccc4C3)ccc2F)c(C)c1	none
COCCn1c(C)cc(C(=O)CSc2nc(C)c(C)c(C)n2)c1C	none
O=C(Nc1ccc(Cl)cc1)C(=O)Nc1cccc2cccnc12	none
CCNC(=O)/C(C#N)=C/c1c(Oc2ccc(Cl)c(C)c2)nc2c(C)cccn2c1=O	none
COCc1c(C#N)c(Sc2nnc(N)s2)nc(C)c1[N+](=O)[O-]	MITF primary 55
O=C1C(C=Nc2ccc(F)cc2)=C(O)c2ccccc21	none
COc1ccc(NC(=O)c2ccc(NC(=O)c3ccco3)cc2)c(NC(=O)c2ccco2)c1	none
COc1ccc(N(/C=C2\Sc3ccccc3C2=O)C(=O)c2cccc(Cl)c2)cc1	TEAD-YAP block 51
NC(=O)c1c(NC(=O)c2cc3ccccc3o2)sc2c1CCCC2	TEAD-YAP block 46
Cc1cc(NCCCN(C)C)n2c(nc3ccccc32)c1C#N	TEAD-YAP block 50
COc1ccc(OS(=O)(=O)c2cc(C)ccc2OC)cc1	TEAD-YAP block 48
Fc1cc(-c2nc(Nc3cccc(CN4CCOCC4)c3)ncc2F)cc(N2CCOCC2)c1	TEAD-YAP block 91
CC1(C)OC(=O)CC1C(=O)NCCc1ccccc1 (configuration not stated)	none
CCC(=O)N(CCC(c1ccccc1)c1ccc2c(c1)OCO2)Cc1ccc(OC)cc1 (configuration not stated)	none
O=C(O)c1cc2c3c(c1)C1C=CCC1C(c1ccc(Cl)cc1)N3CC1CC=CC21 (configuration not stated)	MITF primary 88
COC(=O)c1cnc(Nc2ccc(OC)c(Cl)c2)c2ccccc12	FBW7 activator 2.4
CC(=O)Nc1cccc(Oc2ccc3c(c2)C(=O)N(c2cccc(Cl)c2)C3=O)c1	TEAD-YAP block 80.1
CCCc1cc(C(=O)OC)c(NC(=O)/C=C/C(=O)O)s1	TEAD-YAP block 37
COc1ccc(OC)c(C2CC(=O)c3c([nH]c(C(=O)OCCOC(C)C)c3C)C2)c1 (configuration not stated)	TEAD-YAP block 45
O=C(Nc1nnc(-c2ccccc2)o1)c1ccc([N+](=O)[O-])s1	none
Cc1ccccc1C(=O)Nc1ccc(C(=O)OC(C)C)cc1	none
CCC(=O)NC(c1ccc([N+](=O)[O-])cc1)c1ccc2cccnc2c1O (configuration not stated)	TEAD-YAP block 85.0
